# In PubChem BioAssay:
# Calls of active or inactive are those of the source.
# Tests used:
# [1] = small molecules captured by biotinylated probe aFSTL3 – biochemical, small-molecule microarray, fluorescence 635/667, stem cell growth factor project, primary screen (AID 1064); conditions: higher = more signal;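 note: measures binding of the biotinylated anti-FSTL3 antibody to printed compounds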
# [2] = binders from COS7 lysate, DM2A8 probe, primary screen, torsin A project, cell lysate, small-molecule microarray, fluorescence 635/667 (AID 1065); conditions: higher = more signal, COS7 lysate expressing mutant human TOR1A
# [3] = small molecules captured by biotinylated probe aFGF2 – biochemical, small-molecule microarray, fluorescence 635/667, stem cell growth factor project, primary screen (AID 1067); conditions: higher = more signal;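 note: measures binding of biotinylated aFGF2 protein to printed compounds on slides; z-score merges feature fluorescence and signal-to-noise across triplicate slides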
# [4] = small molecules captured by biotinylated probe aFGF10 – biochemical, small-molecule microarray, fluorescence 635/667, stem cell growth factor project, primary screen (AID 1071); conditions: higher = more signal;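 note: score merges 667 nm spot intensity and signal to noise from triplicate slides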
# [5] = biological target: Neurogenic locus notch homolog protein 2 (Homo sapiens) (UniProt Q04721); experiment: small molecules binding Notch2 protein – biochemical, small-molecule microarray, 635 nm fluorescence, stem cell growth factors, primary screen (AID 1073); conditions: higher = more signal
# Neurogenic locus notch homolog protein 2 (Homo sapiens), sequence (Q04721 whole entry, looked up, canonical isoform): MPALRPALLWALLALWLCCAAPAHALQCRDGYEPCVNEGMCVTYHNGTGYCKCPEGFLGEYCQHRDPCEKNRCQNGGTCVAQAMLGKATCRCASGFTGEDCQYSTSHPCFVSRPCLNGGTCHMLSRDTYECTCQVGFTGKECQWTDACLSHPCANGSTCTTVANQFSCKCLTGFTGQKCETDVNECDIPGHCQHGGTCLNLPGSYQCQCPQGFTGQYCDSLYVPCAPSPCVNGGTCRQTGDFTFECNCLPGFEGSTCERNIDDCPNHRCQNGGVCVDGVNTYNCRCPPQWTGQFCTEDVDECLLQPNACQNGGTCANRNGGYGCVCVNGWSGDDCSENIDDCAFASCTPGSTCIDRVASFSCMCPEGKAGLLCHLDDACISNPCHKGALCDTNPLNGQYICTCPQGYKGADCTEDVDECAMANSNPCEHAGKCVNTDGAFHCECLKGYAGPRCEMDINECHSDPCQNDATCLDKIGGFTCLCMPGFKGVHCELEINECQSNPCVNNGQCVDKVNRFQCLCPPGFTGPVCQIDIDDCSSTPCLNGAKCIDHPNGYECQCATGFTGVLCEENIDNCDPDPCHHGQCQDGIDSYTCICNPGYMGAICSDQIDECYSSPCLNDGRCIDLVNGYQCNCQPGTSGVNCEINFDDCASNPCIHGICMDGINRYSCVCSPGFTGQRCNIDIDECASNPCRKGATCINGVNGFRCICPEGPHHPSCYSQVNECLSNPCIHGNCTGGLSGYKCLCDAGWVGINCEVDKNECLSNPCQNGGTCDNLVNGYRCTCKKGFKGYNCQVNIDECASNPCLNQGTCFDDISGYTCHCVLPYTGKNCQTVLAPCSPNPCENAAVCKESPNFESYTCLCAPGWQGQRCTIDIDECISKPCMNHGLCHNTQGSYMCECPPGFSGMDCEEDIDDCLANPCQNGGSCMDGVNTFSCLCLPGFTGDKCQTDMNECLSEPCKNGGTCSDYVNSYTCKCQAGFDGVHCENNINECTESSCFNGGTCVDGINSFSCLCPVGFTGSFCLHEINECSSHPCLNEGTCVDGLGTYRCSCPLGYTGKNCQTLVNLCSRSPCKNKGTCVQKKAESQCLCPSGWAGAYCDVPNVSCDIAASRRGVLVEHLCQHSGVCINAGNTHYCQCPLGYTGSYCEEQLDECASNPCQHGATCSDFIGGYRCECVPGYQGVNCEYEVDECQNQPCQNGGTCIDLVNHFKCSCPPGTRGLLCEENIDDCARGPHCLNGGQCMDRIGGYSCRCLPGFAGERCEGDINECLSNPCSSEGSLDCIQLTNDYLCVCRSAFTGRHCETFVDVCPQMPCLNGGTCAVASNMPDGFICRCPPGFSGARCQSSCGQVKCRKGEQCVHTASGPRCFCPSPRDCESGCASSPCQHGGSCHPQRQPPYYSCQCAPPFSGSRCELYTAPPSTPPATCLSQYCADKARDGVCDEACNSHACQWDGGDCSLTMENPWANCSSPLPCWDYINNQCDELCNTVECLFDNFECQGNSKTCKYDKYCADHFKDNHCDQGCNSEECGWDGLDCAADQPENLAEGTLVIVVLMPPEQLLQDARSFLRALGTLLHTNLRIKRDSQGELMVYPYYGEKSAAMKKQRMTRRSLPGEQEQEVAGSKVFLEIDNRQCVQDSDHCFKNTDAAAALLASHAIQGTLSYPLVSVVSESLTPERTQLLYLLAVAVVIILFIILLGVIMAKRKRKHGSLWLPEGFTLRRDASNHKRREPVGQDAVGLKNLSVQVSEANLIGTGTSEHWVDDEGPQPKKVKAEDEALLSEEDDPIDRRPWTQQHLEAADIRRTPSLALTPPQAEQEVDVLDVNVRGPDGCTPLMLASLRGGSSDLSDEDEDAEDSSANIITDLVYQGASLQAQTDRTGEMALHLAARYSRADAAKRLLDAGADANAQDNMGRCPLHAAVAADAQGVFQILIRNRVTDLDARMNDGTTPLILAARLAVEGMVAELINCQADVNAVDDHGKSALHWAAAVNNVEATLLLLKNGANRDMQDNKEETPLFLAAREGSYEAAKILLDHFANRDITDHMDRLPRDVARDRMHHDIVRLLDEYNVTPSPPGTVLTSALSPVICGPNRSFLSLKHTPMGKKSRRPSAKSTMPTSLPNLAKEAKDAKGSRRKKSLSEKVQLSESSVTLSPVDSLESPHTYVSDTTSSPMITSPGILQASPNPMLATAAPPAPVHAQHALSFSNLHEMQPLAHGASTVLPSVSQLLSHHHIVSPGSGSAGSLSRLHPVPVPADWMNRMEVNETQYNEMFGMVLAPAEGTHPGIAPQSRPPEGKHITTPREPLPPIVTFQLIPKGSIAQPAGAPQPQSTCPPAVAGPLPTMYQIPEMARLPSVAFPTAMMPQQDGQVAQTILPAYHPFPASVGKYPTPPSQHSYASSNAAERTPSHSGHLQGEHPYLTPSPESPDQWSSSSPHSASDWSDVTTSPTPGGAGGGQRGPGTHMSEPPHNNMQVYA
# [6] = biological target: Pro-neuregulin-1, membrane-bound isoform (Homo sapiens) (UniProt Q02297); experiment: small molecules binding neuregulin-1 protein – biochemical, small-molecule microarray, fluorescence 635/667, psychiatric disease protein project, primary screen (AID 1075); conditions: NRG1 binding, 635 nm fluorescence, higher = more signal;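 note: score combines 667 nm spot fluorescence with signal to noise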
# Pro-neuregulin-1, membrane-bound isoform (Homo sapiens), sequence (Q02297 whole entry, looked up, the tested form may be a part, canonical isoform): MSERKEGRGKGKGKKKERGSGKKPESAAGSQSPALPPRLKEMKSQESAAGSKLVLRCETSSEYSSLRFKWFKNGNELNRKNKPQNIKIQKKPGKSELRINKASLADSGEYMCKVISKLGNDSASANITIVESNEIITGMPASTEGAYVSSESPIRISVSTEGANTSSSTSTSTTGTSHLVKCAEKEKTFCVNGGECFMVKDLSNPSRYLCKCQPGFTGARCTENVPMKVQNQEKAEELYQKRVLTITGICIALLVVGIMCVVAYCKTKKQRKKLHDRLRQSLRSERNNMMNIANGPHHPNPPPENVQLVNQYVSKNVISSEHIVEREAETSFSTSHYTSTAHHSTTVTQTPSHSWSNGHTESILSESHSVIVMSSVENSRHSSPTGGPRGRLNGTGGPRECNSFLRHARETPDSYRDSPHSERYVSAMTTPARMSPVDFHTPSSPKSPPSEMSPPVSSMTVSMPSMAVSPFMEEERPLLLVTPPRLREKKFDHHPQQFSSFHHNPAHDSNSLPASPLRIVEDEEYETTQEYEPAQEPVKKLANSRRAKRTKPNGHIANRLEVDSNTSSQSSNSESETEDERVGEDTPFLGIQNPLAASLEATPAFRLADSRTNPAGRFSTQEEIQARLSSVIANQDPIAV
# [7] = test system: Neuregulin-1 EGF-like domain; experiment: small molecules binding NRG1 EGF domain – biochemical, small-molecule microarray, 635 nm fluorescence, primary screen (AID 1081); conditions: higher = more signal;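 note: binding of the protein to compounds printed on small-molecule microarray slides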
# [8] = FRG1 expression reporter modulators in myotubes – cell-based, C2C12 myotubes, firefly/Renilla luciferase, luminescence, FRG1 inhibition for FSHD, primary screen (AID 1084); conditions: FRG1 promoter luciferase, higher = more signal, called active from +8 up or from −8 down
# [9] = small molecules captured by biotinylated probe aFST – biochemical, small-molecule microarray, fluorescence 635/667, stem cell growth factor project, primary screen (AID 1086); conditions: higher = more signal;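 note: score merges 667 nm fluorescence with signal-to-noise of each printed compound spot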
# [10] = binders of probe aHhip on microarray, primary screen, stem cell growth factor project, biochemical, small-molecule microarray, fluorescence 635/667 (AID 1087); conditions: higher = more signal;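 note: score merges spot fluorescence at 667nm with spot signal to noise ratio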
SMILES,composite z-score [1],composite z-score [2],composite z-score [3],composite z-score [4],composite z-score [5],composite z-score [6],composite z-score [7],z-score [8],composite z-score [9],composite z-score [10]
C=C(COC)C(=O)CC[C@@H](OC(C)=O)c1ccc(CO)o1,-0.263,0.0091,-0.147,0.764,-0.102,-0.0949,0.611,0.632 (inactive),0.316,0.142
COc1ccc(C#Cc2ccc3c(c2)[C@]2(C(=O)N3)[C@H](c3ccccc3OCCO)N3[C@H](c4ccccc4)[C@H](c4ccccc4)OC(=O)[C@H]3[C@@H]2C(=O)Nc2nc3ccccc3s2)cc1,-0.541,-0.0327,-0.0232,0.615,1.18,0.65,1.17,2.1 (inactive),0.362,-0.0618
CCOC(=O)C[C@H]1[C@H](OC(=O)c2ccc(C(=O)c3ccccc3)cc2)[C@@H](NC(=O)CC(C)C)c2cc(OCCCO)ccc2N1C(=O)c1ccc2ccccc2n1,-0.538,0.154,-0.0715,0.86,1.28,0.621,1.22,-0.291 (inactive),0.334,-0.137
C=C[C@H](OC)[C@@H](OC(=O)Nc1ccc(OC)cc1)c1ccc(O)c(F)c1,0.348,0.242,-0.175,-0.827,-1.31,1.11,0.804,2.95 (inactive),-0.922,-0.0994
COc1cc2c(cc1O)C(c1cccs1)N(C)CC2 (stereo not given),-0.101,-0.493,-0.201,-0.143,-0.521,-0.714,-0.31,0.52 (inactive),-0.166,-0.0994
CN1C(=O)C2C=CC(C(O)C3CC=CCC3)N(N(c3ccccc3)c3ccccc3)C2C1=O (stereo not given),0.677,-0.0811,0.0247,-0.0455,0.172,-0.282,0.33,-0.654 (inactive),0.408,-0.137
C=CC[C@]1(C(=O)NCc2ccccc2)N=C(c2ccc(OCCCO)cc2)O[C@H]1c1ccccc1N=[N+]=[N-],-0.158,1.46,0.282,0.399,1.13,1.24,1.04,-0.71 (inactive),1.08,-0.171
C=CCNC(=O)[C@H]1[C@@H]2C(=O)O[C@@H](c3ccccc3)[C@@H](c3ccccc3)N2[C@@H](c2ccccc2OCCO)[C@]12C(=O)Nc1ccc(C#CCC(C(=O)OC)C(=O)OC)cc12,0.0775,0.44,0.0468,0.423,1.53,1.46,1.34,-0.616 (inactive),1.08,0.409
O=C1C2C=CC(C(O)c3cccc4ccccc34)N(Nc3ccccc3F)C2C(=O)N1c1ccccc1 (stereo not given),0.154,-0.371,-0.0209,0.64,1.67,1.27,1.23,0.856 (inactive),1.23,-0.0672
CC1(C)[C@@H]2CC(C(O)C3C=CC4C(=O)N(c5ccccc5)C(=O)C4N3Nc3ccc([N+](=O)[O-])cc3)=C[C@H]1C2 (stereo not given in full),-0.204,0.325,-0.0834,0.873,1.7,1.88,1.2,-1.08 (inactive),0.352,-0.0852
O=C1NC(=O)C2C1C=CC(C(O)c1cc(C(F)(F)F)cc(C(F)(F)F)c1)N2Nc1ccccn1 (stereo not given),-0.119,0.134,-0.0524,0.121,0.312,0.969,1.03,0.589 (inactive),0.138,-0.0726
O=C(N1CCCCC1)[C@]1(Cc2ccccc2)N=C(c2ccc(OCCCO)cc2)O[C@@H]1c1ccccc1,0.542,0.0149,-0.0183,0.541,1.51,1.03,0.884,-0.636 (inactive),0.979,0.289
NC(=O)NCC#Cc1ccc2c(c1)[C@]1(C(=O)N2)[C@H](c2ccc(O)cc2)N2[C@H](c3ccccc3)[C@H](c3ccccc3)OC(=O)[C@H]2[C@@H]1C(=O)O,0.741,-0.935,-0.176,-0.225,-0.897,1.08,-0.224,0.473 (inactive),-0.0113,-0.457
COc1ccc([Si](C)(C)[C@@H]2[C@@H](CC(=O)N3CCC[C@H]3CO)O[C@]3(C(=O)N(c4ccccc4)c4ccccc43)[C@H]2C)cc1,-0.527,0.411,-0.122,0.713,0.907,0.0499,1.11,-1.24 (inactive),0.552,0.21
C[N+](C)(C)CCCCNC(=O)[C@H]1C[C@H]2C(=O)N3CCC[C@H]3C(=O)N2[C@H]1c1cccc(OCCO)c1,0.397,0.442,-0.154,-0.194,-0.568,-0.235,0.807,2.19 (inactive),0.412,0.0053
O=C1C[C@@](C(=O)NC2CC2)(c2ccc([N+](=O)[O-])cc2)[C@@H](c2ccc(CO)cc2I)N1C1CCCCC1,-0.407,0.722,0.0043,0.496,0.677,1.04,1.34,-0.165 (inactive),0.419,0.075
C=C[C@H](CO)NS(=O)(=O)c1ccc(Br)cc1,-0.42,0.213,-0.116,0.243,0.315,0.456,0.827,0.297 (inactive),0.447,0.257
C=CCOC(=O)[C@H]1[C@@H]2C(=O)O[C@@H](c3ccccc3)[C@@H](c3ccccc3)N2[C@@H](c2ccc(OCCOC(=O)[C@H]3C[C@H]4C(=O)N[C@@H](CCCCNC(C)=O)C(=O)N4[C@H]3c3ccc(O)cc3)cc2)[C@]12C(=O)Nc1ccc(I)cc12,-0.37,0.517,0.0126,0.169,0.791,0.349,1.14,0.136 (inactive),1.3,0.312
COCCCNC(=O)[C@@H]1c2ccccc2C(=O)N(Cc2ccccc2Cl)[C@H]1c1ccc(CO)cc1,0.189,-0.0402,-0.117,-0.247,0.161,0.379,1.48,-1.76 (inactive),0.465,-0.0237
CC(C)NC(=O)[C@@]1(c2ccc([N+](=O)[O-])cc2)CC(=O)N(C2CCCCC2)[C@@H]1c1ccc(CO)cc1I,1.12,0.586,-0.0548,-0.0891,-0.0016,0.662,1.12,0.286 (inactive),0.178,0.426
NC(=O)[C@@H]1[C@H]2C(=O)O[C@H](c3ccccc3)[C@H](c3ccccc3)N2[C@H](c2ccc(O)cc2)[C@@]12C(=O)Nc1ccccc12,0.241,-0.933,-0.179,0.0547,-0.985,2.01,0.476,0.308 (inactive),-0.114,-0.314
Cc1ccc(N2C(=O)c3ccccc3[C@@H](C(=O)NC3CC3)[C@@H]2c2ccc(CO)cc2)nc1,1.17,-0.78,-0.149,-1.26,-1.63,-1.14,0.058,0.554 (inactive),-0.479,-0.134
COc1ccc([Si](C)(C)[C@H]2[C@H](CCO)O[C@@]3(C(=O)N(Cc4ccc(N(C=O)c5ccccc5)cc4)c4ccccc43)[C@@H]2C)cc1,-0.151,-0.177,-0.0602,0.143,-0.285,0.799,0.606,-4.11 (inactive),-0.267,-0.249
COCCOC(=O)N1C(=O)[C@@]2(c3cc(C#CCCO)ccc31)[C@H](C(N)=O)[C@H]1C(=O)O[C@H](c3ccccc3)[C@H](c3ccccc3)N1[C@@H]2c1ccc(O)cc1,-0.025,-0.283,-0.0145,0.413,-0.242,0.298,0.171,0.663 (inactive),-0.0464,-0.202
[N-]=[N+]=NCc1ccccc1C[C@]1(C(=O)N2CCCCC2)N=C(c2ccc(OCCCO)cc2)O[C@H]1c1ccccc1N=[N+]=[N-],0.643,0.133,0.158,0.816,1.3,1.57,1.1,-1.99 (inactive),0.637,-0.233
CC(CO)N1C(=O)[C@@H]2C3C(=O)OCCC/C=C\[C@H]3OC23C=CCN(C(C)(C)C)C(=O)[C@@H]13 (stereo not given in full),0.104,0.733,-0.0971,0.255,0.162,0.182,1.17,-1.23 (inactive),-0.269,0.0373
C=CC[C@@]12N=C(c3ccc(OCCCO)cc3)O[C@@H]1c1ccccc1N(C)C2=O,0.463,0.233,0.128,0.638,0.8,1.38,1.31,1.72 (inactive),0.593,0.0972
